# From PubChem BioAssay AID2559 (National Center for Advancing Translational Sciences (NCATS), 2010)
# The list shows a part of the results. A number with no mark means an inactive call. The source made the active and inactive calls.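 The calls were made as follows: active = compounds giving a full or partial concentration-response curve, as inhibitors or activators; inconclusive = weak, top-dose-only or unclear curve responses; inactive = no response at any tested dose.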
# Molecular target: Pyruvate kinase (Leishmania mexicana) (UniProt Q27686)
# Assay: Confirmation Assay for Inhibitors of Leishmania Mexicana Pyruvate Kinase (LmPK)
# Conditions: purified LmPK, Kinase-Glo ATP luminescence, 1 h; series mostly up to 57.5 µM; activity change, negative = inhibition: at the top concentration
# Source text: NIH Chemical Genomics Center [NCGC] Malcolm Walkinshaw, Hugh Morgan, Linda Gilmore University of Edinburgh, UK MLPCN Grant: 1 R03 MH085697-01 NCGC Assay Overview: Pyruvate kinase (L. Mexicana) (LmPK) enzyme was supplied as a highly purified (>95% pure) sulphate-free preparation from University of Edinburgh, UK and assayed for its ability to generate ATP from ADP using phosphoenolpyruvate (PEP) as a substrate. ATP generation was detected in a coupled reaction by luciferase-mediated luminescence, an ATP-dependent process. […] The enzyme was assayed at an intermediate level of activity to screen for both inhibitors and activators.
# NCGC Assay Protocol Summary: Three uL of enzyme mix (kept on ice) in assay buffer (50 mM Imidazole pH7.2, 50 mM KCl, 7 mM MgCl2, 0.01% Tween 20, 0.05% BSA) containing PEP (0.5 mM final concentration) and LmPK (0.1 nM final concentration) was dispensed into white solid bottom 1,536 well microtiter plates. 23 nL of compound were delivered by a pin tool and 1 uL of ADP mix in assay buffer (r.t; 0.1 mM final ADP concentration) was added. Plates were incubated at room temperature for 1 hour. Two uL of detection mix (Kinase-Glo, Promega; at 4 degree Celsius protected from light) was added and luminescence read by a ViewLux (Perkin Elmer) at 1 second exposure/plate. Data were normalized to the uninhibited and AC100 inhibition (no enzyme). To monitor activation, the first column contained a five-fold concentration of LmPK (0.5 nM).
# Sequence of Pyruvate kinase (Leishmania mexicana) (Q27686 whole entry, looked up): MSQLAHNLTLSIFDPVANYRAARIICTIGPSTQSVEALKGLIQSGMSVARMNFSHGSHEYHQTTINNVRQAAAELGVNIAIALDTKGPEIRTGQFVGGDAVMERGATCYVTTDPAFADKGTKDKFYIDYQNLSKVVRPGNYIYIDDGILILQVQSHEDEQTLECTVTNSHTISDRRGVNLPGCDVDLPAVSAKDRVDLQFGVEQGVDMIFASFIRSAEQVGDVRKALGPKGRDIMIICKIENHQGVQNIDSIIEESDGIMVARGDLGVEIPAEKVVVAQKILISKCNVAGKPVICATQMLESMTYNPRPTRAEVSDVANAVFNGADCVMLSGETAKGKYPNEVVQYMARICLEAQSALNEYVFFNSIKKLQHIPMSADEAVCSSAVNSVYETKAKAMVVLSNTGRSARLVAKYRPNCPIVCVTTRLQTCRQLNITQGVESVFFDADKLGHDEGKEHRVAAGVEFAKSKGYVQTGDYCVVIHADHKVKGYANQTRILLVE
SMILES,"activity change, negative = inhibition",Potency
COc1ccc(-c2cc(C(F)(F)F)nc(NCc3cccnc3)n2)cc1,-0.303%,–
CC(=O)N(C1=C(Cl)C(=O)c2ccccc2C1=O)c1ccc(C(=O)O)cc1,–,2.59 µM (active)
COc1ccc(C(=O)C[n+]2ccc(N)c(C)c2C)cc1,-2.39%,–
COCCN(C(=O)c1ccco1)c1nnc(-c2ccc(OC)cc2)s1,-0.0929%,–
CN1CC(c2ccccc2)C2(COc3ccccc3C2=O)C12C(=O)Nc1ccccc12 (configuration not stated),0.969%,–
COc1ccc(-c2cn3ccc(C)cc3n2)cc1,–,9.19 µM (active)
Cn1cc(CN2CCCCC2c2ccccn2)c(-c2ccc3c(c2)OCCO3)n1 (configuration not stated),0.784%,–
